{
  "source": "PubChem BioAssay (NCATS)",
  "note": "Calls of active or inactive are those of the source. Calls follow the shape of the dose curve; as a rule, active = well fitted curve in the direction sought with a large enough effect; inconclusive = small, poorly fitted or top-dose-only effect, or another doubt; inactive = no such curve, though single readings can be large or run the other way.",
  "data": [
    {"molecular_target": "Alpha-galactosidase (Coffea arabica) (UniProt Q42656)", "sequence (Q42656 whole entry, looked up)": "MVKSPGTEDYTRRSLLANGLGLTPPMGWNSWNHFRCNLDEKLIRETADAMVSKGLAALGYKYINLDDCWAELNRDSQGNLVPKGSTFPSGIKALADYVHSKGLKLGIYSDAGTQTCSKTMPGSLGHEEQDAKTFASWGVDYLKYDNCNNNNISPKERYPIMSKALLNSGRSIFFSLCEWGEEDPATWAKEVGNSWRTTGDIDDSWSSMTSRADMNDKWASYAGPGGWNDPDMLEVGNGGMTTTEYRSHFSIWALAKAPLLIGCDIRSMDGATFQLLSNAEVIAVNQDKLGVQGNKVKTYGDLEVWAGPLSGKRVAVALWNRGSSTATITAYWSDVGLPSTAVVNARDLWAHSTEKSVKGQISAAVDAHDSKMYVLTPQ", "experiment": "Counterscreen for Glucocerebrosidase Inhibitors: qHTS Assay for Coffee Bean alpha-Galactosidase at pH 4.5 (AID 957)", "conditions": "purified coffee bean alpha-galactosidase, fluorogenic substrate; series mostly up to 76.9 µM", "from_the_text": "NIH Chemical Genomics Center [NCGC]\nNIH Molecular Libraries Screening Centers Network [MLSCN]\nPI Name: Zheng, Wei [NIH]\nAlpha-galactosidase is a homodimeric glycoprotein that hydrolyzes the terminal alpha-galactosyl moieties from glycolipids and glycoproteins. Deficiency of this enzyme results in Fabry Disease with progressive accumulation of globotriaosylceramide and other glycosphingolipids in vascular endothelial cells that causes renal failure, myocardial infarction and stroke, and premature death in patients. It has reported that the improper folding and trafficking of alpha-galactosidase resulted from the genetic mutations may account for a significant numbers of Fabry patients. […] We optimized this coffee bean alpha-galactosidase assay in 1536-well plate format as a counter-screen assay for identifying the selective small molecule inhibitors of other lysosomal enzymes.\nNCGC Assay Protocol Summary:\nThis is a fluorogenic enzyme assay with 4-Methylumbelliferyl alpha-D-galactopyranoside as the substrate and green coffee bean […] (from Sigma-Aldrich) as the enzyme preparation. Upon the hydrolysis of this fluorogenic substrate, the resulting product, […]. 4-Methyllumbelliferone, can be excited at 365 nm and emits at 440 nm which can be detected by a standard fluorescence plate reader. Data were normalized to the controls for basal activity (without enzyme) and 100% activity (with enzyme). In the AC50 values were determined from concentration-response data modeled with the standard Hill equation.\nAssay buffer: 50 mM citric acid, 0.005% Tween-20, pH 4.5. (pH 5.9 is an optimal condition for this enzyme assay. This assay in pH 4.5 is used for comparison the inhibitor activities with the human alpha-galactosidase assay)\n1536-well assay protocol for the coffee bean alpha-galactosidase:\n(1) Add 2 ul/well of enzyme (2 nM final)\n(2) Add 23 nL compounds in DMSO solution. The final titration was 0.7 nM to 77 uM.\n(3) Add 1 ul of substrate (80 uM final)\n(4) Incubate at room temperature for 20 min.\n(5) Add 2 ul stop solution (1M NaOH and 1M Glycine mixture, pH 10)\n(6) Detect the assay plate in a ViewLux plate reader (PerkinElmer) with Ex=365 nm and Em=440nm.\nKeywords: Alpha-galactosidase, Fabry Disease, pharmacological chaperone, chaperone therapy, high throughput screening, alpha-galactosidase inhibitor, MLSMR, MLSCN, NIH Roadmap, qHTS and NCGC", "values": [
      {"smiles": "C#CCN(C)[C@@H](C)Cc1ccccc1", "outcome": "inactive"},
      {"smiles": "CC[C@H]1C(=O)OC[C@H]1Cc1cncn1C", "outcome": "inactive"},
      {"smiles": "C[C@]12CC[C@H](O)C[C@@H]1CC[C@H]1[C@H]2CC[C@]2(C)C(=O)CC[C@@H]12", "outcome": "inactive"},
      {"smiles": "Cc1cc(N)c2ccccc2[n+]1CCCCCCCCCC[n+]1c(C)cc(N)c2ccccc21", "outcome": "inactive"},
      {"smiles": "CCCCCCC(C)(C)c1ccc([C@@H]2C[C@H](O)CC[C@@H]2CCCO)c(O)c1", "outcome": "inactive"},
      {"smiles": "CCCCN1C2CCC1CC(OC(c1ccc(F)cc1)c1ccc(F)cc1)C2", "note": "(stereo not drawn)", "outcome": "inactive"},
      {"smiles": "CCCN(CCC)C(=O)Cc1c(-c2ccc(Cl)cc2)nc2c(Cl)cc(Cl)cn12", "outcome": "inactive"},
      {"smiles": "C[C@H](NC(C)(C)C)C(=O)c1cccc(Cl)c1", "outcome": "inactive"},
      {"smiles": "S=C(S)N1CCCC1", "outcome": "inactive"},
      {"smiles": "CC(C)=CCC/C(C)=C/CC/C(C)=C/CSc1ccccc1C(=O)O", "outcome": "inactive"},
      {"smiles": "CC(C)N(CC[C@@](C(N)=O)(c1ccccc1)c1ccccn1)C(C)C", "outcome": "inactive"},
      {"smiles": "CCc1c(C(=O)OC)ncc2[nH]c3cc(OC)c(OC)cc3c12", "outcome": "inactive"},
      {"smiles": "COc1cc(OC)c(/C=C2/C(=O)Nc3ccccc32)c(OC)c1", "outcome": "inactive"},
      {"smiles": "COc1ccc(OC)c([C@H](O)[C@H](C)N)c1", "outcome": "inactive"},
      {"smiles": "C[N+]1(C)[C@@H]2CC[C@H]1CC(OC(=O)[C@@H](CO)c1ccccc1)C2", "note": "(stereo partly drawn)", "outcome": "inactive"},
      {"smiles": "COc1cc(C=C(C#N)C#N)cc(O)c1O", "outcome": "inactive"},
      {"smiles": "COc1cc([C@H]2c3cc4c(cc3[C@@H](O)[C@@H]3COC(=O)[C@H]23)OCO4)cc(OC)c1OC", "outcome": "inactive"},
      {"smiles": "CC(C)C[C@H]1C(=O)N2CCC[C@@H]2[C@]2(O)O[C@](NC(=O)[C@H]3C=C4c5cccc6[nH]c(Br)c(c56)C[C@H]4N(C)C3)(C(C)C)C(=O)N12", "outcome": "inactive"},
      {"smiles": "CC[C@@]1(c2ccc(N)cc2)CCC(=O)NC1=O", "outcome": "inactive"},
      {"smiles": "CN1CC[C@]2(C)c3cc(O)ccc3N(C)[C@@H]12", "outcome": "inactive"},
      {"smiles": "C[C@H]1OC[C@@H](C[N+](C)(C)C)O1", "outcome": "inactive"},
      {"smiles": "NCC#Cc1ccccc1", "outcome": "inactive"},
      {"smiles": "CC[N+](C)(C)Cc1ccccc1Br", "outcome": "inactive"},
      {"smiles": "NC[C@H](O)c1ccc(O)cc1", "outcome": "inactive"},
      {"smiles": "COc1ccc2c(c1OC)C(=O)O[C@H]2[C@H]1c2cc3c(cc2CCN1C)OCO3", "outcome": "inactive"},
      {"smiles": "NNCc1cccc(O)c1", "outcome": "inactive"},
      {"smiles": "CS(=N)(=O)CC[C@@H](N)C(=O)O", "note": "(stereo partly drawn)", "outcome": "inactive"},
      {"smiles": "NC(N)=NN=Cc1c(Cl)cccc1Cl", "outcome": "inactive"},
      {"smiles": "O=C(OC1CCN(CCCl)CC1)C(c1ccccc1)c1ccccc1", "outcome": "inactive"},
      {"smiles": "CN(CCOc1ccc(C[C@H](Nc2ccccc2C(=O)c2ccccc2)C(=O)O)cc1)c1ccccn1", "outcome": "inactive"},
      {"smiles": "N#C/C(=C\\c1ccc(O)c(O)c1)C(N)=S", "outcome": "inactive"},
      {"smiles": "C[C@@](Cc1ccc(O)c(O)c1)(NN)C(=O)O", "outcome": "inactive"},
      {"smiles": "CNC(=O)Oc1ccc2c(c1)[C@@]1(C)CCN(C)[C@@H]1N2C", "outcome": "inactive"}
    ]}
  ]
}
